The text below walks through data of PubChem BioAssay (Tox21).

The structures appear in SMILES notation. A number with no mark means an inactive call. Inconclusive results are not listed. The source made the active and inactive calls. Unless noted, the call rests on the fitted dose curve.

A short description of assay [1]: Nuclear factor erythroid 2-related factor 2/antioxidant responsive element (Nrf2/ARE) small molecule agonists: qHTS cell viability counter screen in human keratinocytes (AID 1919968; active means well fitted curve in the direction sought with a large enough effect in the repeat runs; an effect the other way counts as inactive or inconclusive; further: nearly all actives have a fitted effect of over 55% in size). Summed up:
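KeratinoSens cells (HaCaT keratinocytes stably carrying an ARE-luciferase reporter) were seeded at 1,500 cells/well and rested 5 h at 37 C/5% CO2. They were then exposed to compounds in DMSO for 23 h. Viability was read by CellTiter-Fluor fluorescence after 1 h.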

For assay [2], the target named is Gonadotropin-releasing hormone receptor (Homo sapiens) (UniProt P30968). Kind of assay: Human gonadotropin-releasing hormone receptor (GnRHR) small molecule agonists, calcium flux assay in GnRHR-HEK293 cells (AID 1920063). Further: nearly all actives have a fitted effect of over 35% in size. Summed up: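 HEK293 cells stably expressing human GnRHR were plated 18 h at 37 °C, loaded with calcium dye 1 h at 37 °C, then given compound in agonist mode; fluorescence (Ex/Em 480/540) read kinetically for 3 min at 1 s intervals.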
Sequence of Gonadotropin-releasing hormone receptor (Homo sapiens) (P30968 whole entry, looked up): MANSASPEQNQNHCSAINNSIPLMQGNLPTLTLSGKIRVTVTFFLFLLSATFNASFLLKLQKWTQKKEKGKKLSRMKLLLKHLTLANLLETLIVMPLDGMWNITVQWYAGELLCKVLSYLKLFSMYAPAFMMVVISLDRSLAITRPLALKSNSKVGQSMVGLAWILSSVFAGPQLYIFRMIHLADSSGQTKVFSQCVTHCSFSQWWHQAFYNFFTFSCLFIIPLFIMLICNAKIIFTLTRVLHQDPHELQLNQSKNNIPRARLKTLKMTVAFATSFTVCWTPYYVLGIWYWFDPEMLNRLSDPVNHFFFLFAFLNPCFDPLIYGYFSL
A general note: Calcium assays in cells follow changes in intracellular calcium, usually with a dye or a luminescent sensor.

Assay [3] addresses KiSS-1 receptor (Homo sapiens) (UniProt Q969F8). In words: Human kisspeptin (KISS1R) small molecule agonists, calcium flux assay in KISS1R-HEK293 cells (AID 1920064; active means well fitted curve in the direction sought with a large enough effect in the repeat runs; an effect the other way counts as inactive or inconclusive). Summed up:
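HEK293 cells stably expressing human KISS1R were plated 18 h at 37 °C, loaded with calcium dye for 1 h at 37 °C, then given compound by pin tool. Fluorescence (Ex/Em 480/540) was read kinetically for 3 min.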

Assay [4] can be described thus: p53 small molecule agonists, cell-based qHTS assay with human liver microsomes (AID 1963577). In short, it runs like this:
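Fluorescence of the beta-lactamase reporter in p53RE-bla cells, detected with LiveBLAzer substrate (2 h, room temperature, dark), served as the read-out after 16 h compound exposure at 37 C with human liver microsomes and NADPH, each 0.5 mg/mL final.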
A general note: Quantitative high-throughput screening tests each substance at several concentrations.

Assay [5] in a line: p53 small molecule agonists, cell-based qHTS assay with rat liver microsomes (AID 1963578). In short, it runs like this: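 Cells carrying a p53 response element–beta-lactamase reporter were plated and rested 5 h, then dosed with compound in DMSO plus rat liver microsomes and NADPH, each at 0.5 mg/mL final. After 16 h at 37 C, LiveBLAzer substrate was added for 2 h.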
The nature of assay [6]: p53 small molecule agonists, cell-based qHTS assay with human liver microsomes: qHTS cell viability counter screen (AID 1963579). Further: nearly all actives have a fitted effect of over 45% in size. Summed up: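 Cytotoxicity counter screen: p53RE-bla, 4,000 cells/well; 5 h settle, 37 C/5% CO2; cpd + HLM 0.5 mg/mL + NADPH 0.5 mg/mL (final); 16 h, 37 C; CellTiter-Glo, 30 min RT, luminescence.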
Assay [7] can be described thus: p53 small molecule agonists, cell-based qHTS assay: qHTS cell viability counter screen (AID 1963581). Further: nearly all actives have a fitted effect of over 45% in size. In short, it runs like this:
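p53RE-bla HCT-116 cells were exposed to compounds for 16 h at 37 C; after the beta-lactamase FRET read in the same wells, CellTiter-Glo was added and luminescence (intracellular ATP) read after 30 min at room temperature.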

The nature of assay [8]: p53 small molecule agonists, cell-based qHTS assay (AID 1963582; active means well fitted activation curve with a large enough effect in the signal ratio in the repeat runs, not every such curve was filed as active; the % refers to the signal ratio). In short, it runs like this: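 p53RE-bla beta-lactamase reporter cells rested 5 h at 37 C/5% CO2, then received compounds in DMSO by pin transfer and were incubated 16 h at 37 C. LiveBLAzer B/G FRET substrate was loaded for 2 h at room temperature before fluorescence reading.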
Assay [9] concerns the target 5-hydroxytryptamine receptor 2A (Homo sapiens) (UniProt P28223). Kind of assay: 5-hydroxytryptamine receptor 2A (HTR2A) small molecule antagonists, cell-based qHTS assay (AID 1963586). Further: nearly all actives have a fitted effect of over 45% in size. Further: potency means the concentration at half of the fitted maximal effect. Summed up:
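Antagonist-mode intracellular calcium assay: DOI (4 nM) added after 5 min compound pre-incubation at room temperature to dye-loaded HTR2A-CHO cells. Fluorescence followed for 3 min, sampled every second.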

For assay [10] the target is unchanged. In words: 5-hydroxytryptamine receptor 2A (HTR2A) small molecule agonists, cell-based qHTS assay (AID 1963587). Further: nearly all actives have a fitted effect of over 30% in size. Further: potency means the concentration at half of the fitted maximal effect. Summed up: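 HTR2A-CHO cells, plated 18 h at 37 C/5% CO2, dye-loaded 1 h at 37 C; compounds in DMSO added by pin tool (agonist mode). Intracellular calcium flux read as kinetic fluorescence on FDSS over 2 min at 1 s intervals.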
The target of assay [11] is Muscarinic acetylcholine receptor M1 (Homo sapiens) (UniProt P11229). Kind of assay: Cholinergic receptor muscarinic 1 (CHRM1) small molecule antagonists, cell-based qHTS assay (AID 1963588). Further: nearly all actives have a fitted effect of over 40% in size. Summed up:
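CHRM1-CHO calcium-flux assay, antagonist mode. Cells were seeded 18 h, dye-loaded 1 h at 37 C and given compound for 5 min at RT, then acetylcholine was added at 50nM. FDSS fluorescence was read 3 min; 15 concentrations, three runs.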

The target is the same in assay [12]. In words: Cholinergic receptor muscarinic 1 (CHRM1) small molecule agonists, cell-based qHTS assay (AID 1963589). Further: nearly all actives have a fitted effect of over 35% in size. Summed up: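 CHO cells stably expressing human CHRM1, seeded 18 h at 37 C/5% CO2, dye-loaded 1 h at 37 C, then given compound in agonist mode; intracellular calcium fluorescence read kinetically at 1 s intervals. Fifteen concentrations, three independent runs.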

Assay [13] in a line: cAMP Responsive Elements (CRE) small molecule antagonists, cell-based qHTS assay (AID 1963591; active means well fitted inhibition curve with a large enough effect in the signal ratio in the repeat runs, not every such curve was filed as active; the % refers to the signal ratio). In short, it runs like this:
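CRE-bla HEK293T cells were plated 18 h at 37 °C/5% CO2, pinned with compound in DMSO, then stimulated with NKH477 at 0.25 uM final for 3 h. LiveBLAzer B/G FRET substrate was added and plates incubated 2 h at room temperature.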

For assay [14], the target named is Beta-2 adrenergic receptor (Homo sapiens) (UniProt P07550). In words: Adrenergic beta2 receptor (ADRB2) small molecule antagonists, cell-based qHTS assay (AID 1963592). Further: series mostly up to about 92 µM; nearly all actives have a fitted effect of over 50% in size. In short, it runs like this:
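Cells (CHO, stable ADRB2 overexpression) incubated 18-20hr at 37C; compounds added from DMSO; agonist mix (1nM isoproterenol, 100uM IBMX, 25uM Ro-20-1724) added; 0.5hr RT; d2-cAMP and anti-cAMP-cryptate added; 1hr RT; 665/615 nm read.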

Assay [15] addresses D(2) dopamine receptor (Homo sapiens) (UniProt P14416). In words: Dopamine D2 receptor (DRD2) small molecule agonists, cell-based qHTS assay (AID 1963594). Further: nearly all actives have a fitted effect of over 35% in size. Summed up: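 HEK293 cells stably expressing DRD2 were cultured 24 h at 37 C, then given Ro20-1724 (0.1 mM final) and compounds for 10 min at room temperature. NKH477 (200nM) was then added for 30 min. cAMP was read by HTRF.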

For assay [16] the target is unchanged. In words: Dopamine D2 receptor (DRD2) small molecule antagonists, cell-based qHTS assay (AID 1963595; active means well fitted inhibition curve with a large enough effect in the signal ratio in the repeat runs, with a control signal flat; the % refers to the signal ratio). Summed up:
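Antagonist mode in DRD2-HEK293 cells: after compound addition with 0.1 mM Ro20-1724, cells received quinpirole (12 nM) and NKH477 (200 nM) for 30 min at room temperature; HTRF cAMP read after 1 h detection.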

Assay [17] is described as follows: p53 small molecule agonists, cell-based qHTS assay with rat liver microsomes: qHTS cell viability counter screen (AID 1963580). Further: nearly all actives have a fitted effect of over 45% in size. In short, it runs like this:
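In HCT-116 cells carrying a p53 response element-bla reporter, compounds were metabolically activated in situ by rat liver microsomes with NADPH over 16 h. Cell ATP content then served as the cytotoxicity measure.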

Assay [18] in a line: cAMP Responsive Elements (CRE) small molecule agonists, cell-based qHTS assay (AID 1963590). Summed up:
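CRE-bla HEK 293T cells in DMEM with 10% dialyzed FBS, NEAA, pyruvate and 25 mM HEPES were plated 18 h at 37 C/5% CO2, then exposed to compounds in DMSO for 3 h before LiveBLAzer B/G FRET substrate addition.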

Assay [19] in a line: G protein-coupled receptor (GPCR) small molecule agonists, calcium flux assay: HEK293 wild type cell line counter screen (AID 1920065). Summed up:
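Cells were plated and cultured 18 h at 37 C/5% CO2, then loaded with calcium dye for 1 h at 37 C. Compounds in DMSO were pin-transferred in agonist mode, and fluorescence (Ex/Em 480/540) was read kinetically for 3 min at 1 s intervals.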

In assay [20] the target is Beta-2 adrenergic receptor (Homo sapiens) (UniProt P07550). Kind of assay: Adrenergic beta2 receptor (ADRB2) small molecule agonists, cell-based qHTS assay (AID 1963593).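 Further: CHO cells stably overexpressing human ADRB2.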 Summed up: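 CHO cells stably over-expressing ADRB2 were plated overnight at 37C, then dosed with compounds plus a stimulation mix containing 100uM IBMX and 25uM Ro-20-1724 for 0.5hr at room temperature. cAMP was measured by HTRF competition, 1hr.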
Sequence of Beta-2 adrenergic receptor (Homo sapiens) (P07550 whole entry, looked up): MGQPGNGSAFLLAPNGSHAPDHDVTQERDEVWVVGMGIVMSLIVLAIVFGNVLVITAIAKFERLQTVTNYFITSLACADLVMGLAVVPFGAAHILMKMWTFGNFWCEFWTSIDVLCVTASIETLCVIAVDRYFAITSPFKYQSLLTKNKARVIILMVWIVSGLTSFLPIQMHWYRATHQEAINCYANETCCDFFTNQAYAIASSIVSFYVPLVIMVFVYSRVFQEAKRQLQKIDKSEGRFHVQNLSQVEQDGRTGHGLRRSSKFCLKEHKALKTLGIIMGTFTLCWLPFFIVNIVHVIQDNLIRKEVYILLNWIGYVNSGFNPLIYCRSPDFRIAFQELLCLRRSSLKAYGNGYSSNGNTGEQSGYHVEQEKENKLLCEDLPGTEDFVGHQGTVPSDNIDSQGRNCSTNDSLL

Sequence of KiSS-1 receptor (Homo sapiens) (Q969F8 whole entry, looked up): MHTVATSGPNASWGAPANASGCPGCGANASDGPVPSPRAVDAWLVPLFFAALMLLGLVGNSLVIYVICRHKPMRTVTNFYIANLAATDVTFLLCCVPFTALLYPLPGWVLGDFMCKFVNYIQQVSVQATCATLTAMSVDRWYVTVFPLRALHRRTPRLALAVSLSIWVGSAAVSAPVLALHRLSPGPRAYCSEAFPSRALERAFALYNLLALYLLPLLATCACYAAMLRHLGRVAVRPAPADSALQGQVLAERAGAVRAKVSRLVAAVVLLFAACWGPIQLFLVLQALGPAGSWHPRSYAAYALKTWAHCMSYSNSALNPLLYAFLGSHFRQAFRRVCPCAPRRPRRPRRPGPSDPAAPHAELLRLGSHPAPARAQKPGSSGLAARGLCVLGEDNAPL
Sequence of 5-hydroxytryptamine receptor 2A (Homo sapiens) (P28223 whole entry, looked up): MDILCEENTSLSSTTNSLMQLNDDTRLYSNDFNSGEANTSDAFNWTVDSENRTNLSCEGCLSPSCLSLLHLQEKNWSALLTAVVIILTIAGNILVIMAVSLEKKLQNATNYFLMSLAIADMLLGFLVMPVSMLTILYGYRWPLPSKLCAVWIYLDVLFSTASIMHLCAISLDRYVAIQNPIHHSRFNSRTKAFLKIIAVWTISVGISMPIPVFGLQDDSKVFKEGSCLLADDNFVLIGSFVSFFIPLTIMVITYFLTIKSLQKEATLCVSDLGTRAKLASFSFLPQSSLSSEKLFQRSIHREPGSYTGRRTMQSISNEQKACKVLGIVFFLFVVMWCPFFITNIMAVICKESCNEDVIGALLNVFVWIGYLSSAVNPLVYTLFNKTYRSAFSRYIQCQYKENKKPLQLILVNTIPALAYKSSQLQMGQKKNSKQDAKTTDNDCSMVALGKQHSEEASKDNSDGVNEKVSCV
Sequence of D(2) dopamine receptor (Homo sapiens) (P14416 whole entry, looked up): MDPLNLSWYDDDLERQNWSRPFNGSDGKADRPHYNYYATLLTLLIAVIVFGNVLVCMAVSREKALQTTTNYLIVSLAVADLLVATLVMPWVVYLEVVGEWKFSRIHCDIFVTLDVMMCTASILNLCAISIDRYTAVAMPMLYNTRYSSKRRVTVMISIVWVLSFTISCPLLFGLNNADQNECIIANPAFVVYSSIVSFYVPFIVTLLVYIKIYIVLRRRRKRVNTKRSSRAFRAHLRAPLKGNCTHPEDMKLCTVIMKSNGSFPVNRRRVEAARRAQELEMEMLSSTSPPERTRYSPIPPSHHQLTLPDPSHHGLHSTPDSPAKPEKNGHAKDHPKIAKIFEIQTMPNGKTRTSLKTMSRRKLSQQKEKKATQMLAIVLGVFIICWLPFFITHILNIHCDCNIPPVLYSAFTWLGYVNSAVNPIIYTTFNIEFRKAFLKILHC
Sequence of Muscarinic acetylcholine receptor M1 (Homo sapiens) (P11229 whole entry, looked up): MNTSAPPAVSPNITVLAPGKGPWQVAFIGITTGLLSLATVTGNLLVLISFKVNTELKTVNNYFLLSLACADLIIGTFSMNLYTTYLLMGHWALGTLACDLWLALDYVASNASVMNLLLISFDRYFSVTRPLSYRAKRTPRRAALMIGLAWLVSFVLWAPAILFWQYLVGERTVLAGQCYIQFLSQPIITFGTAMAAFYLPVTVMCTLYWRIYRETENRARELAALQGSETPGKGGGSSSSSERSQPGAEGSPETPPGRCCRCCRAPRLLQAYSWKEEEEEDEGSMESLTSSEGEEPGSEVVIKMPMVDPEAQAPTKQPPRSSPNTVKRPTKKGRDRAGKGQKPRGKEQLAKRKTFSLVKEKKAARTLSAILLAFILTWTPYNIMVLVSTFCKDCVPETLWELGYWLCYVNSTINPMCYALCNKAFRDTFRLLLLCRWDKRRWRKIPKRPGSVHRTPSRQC

On to `S=c1nccc[nH]1`, for which the Potency entry in assay [1], in assay [2], in assay [3], in assay [4], in assay [5] and in assay [6] was “inactive” throughout. Moreover, the Potency result in [7], in assay [8], in [9], in [10], in [11] and in assay [12] was “inactive” each time. The Potency entry in assay [13], in assay [14], in assay [15] and in [16] was “inactive” each time.
For the molecule `CC(C)CCOC(=O)c1ccc(N(C)C)cc1`, the Potency entry in assay [1], in assay [2], in assay [3], in [5], in assay [6] and in assay [17] was “inactive” each time. Also, the Potency result in [7], in assay [8], in assay [10], in assay [11], in assay [12] and in assay [18] was “inactive” in each case. Moreover, the Potency entry in assay [13], in [14], in assay [15] and in assay [16] was “inactive” throughout.
Consider `CC(=O)OCC(C)OC(C)=O` (configuration not stated), for which the Potency entry in assay [1], in assay [2], in assay [3], in assay [4], in assay [5] and in assay [6] was “inactive” throughout. Further, the Potency entry in [17], in [7], in assay [8], in assay [9], in assay [10] and in assay [11] was “inactive” in each case. The Potency result in assay [12], in assay [18], in [13], in assay [14], in assay [15] and in assay [16] was “inactive” in each case.
As for `CCCCCOC(=O)c1ccc(O)cc1`, the Potency entry in assay [1], in assay [2], in [3], in assay [19], in assay [17] and in assay [7] was “inactive” throughout. Moreover, the Potency result in assay [12], in [20], in assay [15] and in assay [16] was “inactive” throughout. In addition, the figures for the Potency in [9] and in assay [10] were 9.54 µM (active) and 35.1 µM (active), respectively.
Consider `CC(C)O`, for which the Potency entry in [1], in assay [2], in [3], in assay [19], in assay [6] and in assay [7] was “inactive” in each case. Further, the Potency entry in assay [9], in [10], in [11], in assay [12], in [13] and in assay [14] was “inactive” throughout. Also, the Potency result in [15] and in [16] was “inactive” each time.
In the case of `CCC(C)O` (configuration not stated), the Potency result in assay [1], in assay [2], in [3], in assay [4], in assay [5] and in assay [6] was “inactive” throughout. The Potency result in assay [17], in assay [7], in assay [8], in assay [9], in assay [11] and in assay [18] was “inactive” throughout. Also, the Potency entry in assay [20] and in [15] was “inactive” in each case.
On to `Sc1nc(S)nc(S)n1`, for which the Potency entry in assay [1], in assay [2], in assay [3], in assay [4], in assay [5] and in assay [6] was “inactive” in each case. Besides, the Potency result in assay [17], in [7], in assay [8], in [9], in assay [10] and in assay [11] was “inactive” throughout. Further, the Potency result in [12], in assay [18], in [13], in assay [14], in assay [20] and in assay [15] was “inactive” throughout. The Potency entry in assay [16] was “inactive”.
As to `CCCCCCCC#N`, the Potency result in assay [1], in assay [2], in assay [3], in assay [19], in assay [7] and in [9] was “inactive” in each case. Moreover, the Potency result in [10], in assay [11], in assay [12], in [13], in [20] and in assay [15] was “inactive” throughout. Also, the Potency entry in [16] is “inactive”.
